# PubChem BioAssay AID1053126 (Broad Institute, 2014)
# Entries with a potency or affinity are not part of this list. The source made the active and inactive calls.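 Rule for the calls: active = cell killing with a fitted half-effect concentration at or below twice the top valid dose; inconclusive = flat curve with 30 to 70 percent drop, or poor fit; inactive = the rest.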
# Test: HEK293T cell cytotoxicity, dose response, cytotoxicity control, ATP luminescence, cherry-pick, set 6 (AID 1053126);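 note: 0% = neutral control wells and -100% = mitoxantrone 10 µM positive control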
# Settings: HEK293T viability, CellTiter-Glo ATP luminescence, 72 h; series mostly up to 26 µM; activity change, negative = cytotoxicity: at the top concentration
row,Structure (SMILES),"activity change, negative = cytotoxicity"
1,Cc1c2c(n3c(nc4ccccc43)c1C#N)N(CCN1CCOCC1)CC2,-6.36% (inactive)
2,Cc1oc(/N=C/c2ccc(F)cc2)c(C#N)c1C,-3.38% (inactive)
3,C[C@H](NC(=O)c1nc[nH]c1C(=O)N[C@@H](Cc1ccccc1)C(=O)OC(C)(C)C)C(=O)OCc1ccccc1,12% (inactive)
4,CCOC(=O)C(NC(=O)c1ccccc1)(OCC1(CC)COC1)C(F)(F)F (stereo not drawn),-8.47% (inactive)
5,O=C(NCc1nnnn1-c1ccc(Cl)cc1)C1CC(=O)N(c2ccc(F)cc2)C1 (stereo not drawn),19.6% (inactive)
6,N#C/C(=C\c1ccc(N2CCOCC2)o1)C(=O)NCCc1ccccc1,-16.7% (inactive)
7,C=CCc1c(O)c(CC)cc2c(C)cc(=O)oc12,-17.5% (inactive)
8,COc1ccc(S(=O)(=O)N2CCCC2CNC(=O)C(=O)NC2CCCC2)cc1 (stereo not drawn),-3.54% (inactive)
9,CC1=C(C(=O)N2CCN(c3cc(C)ccc3C)CC2)C2(CCCCC2)OC1=O,-3.96% (inactive)
10,Cc1cccn2c(=O)c3cc(C(=O)NCC4CCCO4)c(=N)n(CC4CCCO4)c3nc12 (stereo not drawn),1.69% (inactive)
11,Cn1cc(C(c2ccccc2OCC(=O)O)c2cn(C)c3ccccc23)c2ccccc21,-5.72% (inactive)
12,COCc1cc(C)nc(SCC(=O)Oc2ccc(Cl)cc2)c1C#N,-8.93% (inactive)
13,Cc1nc2ccc(S(=O)(=O)Nc3ccc(-c4nc5cccnc5s4)cc3)cc2s1,31.4% (inactive)
14,O=C(O)C1=CC[C@@H](c2ccc(Cl)cc2)N(S(=O)(=O)c2ccc(Cl)cc2)[C@H]1c1ccc(F)cc1,-13.8% (inactive)
15,Cc1cc(-c2nc3cccnc3s2)ccc1NS(=O)(=O)c1cccs1,2.17% (inactive)
16,O=c1[nH]c2ccccc2nc1/C=C/c1ccccc1,-14.3% (inactive)
17,Clc1ccccc1C1=CC(c2ccco2)n2ncnc2N1 (stereo not drawn),-3.56% (inactive)
18,Fc1ccc(-c2nc3ccccn3c2NCc2ccc3c(c2)OCO3)cc1,-10.2% (inactive)
19,Cc1c(Nc2c3ccccc3nc3ccccc23)c(=O)n(-c2ccccc2)n1C,-5.14% (inactive)

row,Structure (SMILES),"activity change, negative = cytotoxicity"
1,CCOC(=O)C1=CN(CC2CCCO2)C=C(C(=O)OCC)C1c1ccccc1C(F)(F)F (stereo not drawn),-8.62% (inactive)
2,COc1cc(C2C3=C(CC(C)(C)CC3=O)N(C)C3=C2C(=O)CC(C)(C)C3)cc(Br)c1O,5.63% (inactive)
3,C#CCOc1ccc(C2C(C#N)=C(N)Oc3cc(O)ccc32)cc1 (stereo not drawn),7.8% (inactive)
4,CCOc1ccc2nc(NCCNC(=O)CC)c(C#N)cc2c1,-1.9% (inactive)
5,COc1ccc(C2C3=C(CCCC3=O)N(CC(=O)O)C3=C2C(=O)CCC3)cc1,5.62% (inactive)
6,COc1ccccc1NS(=O)(=O)c1cc(NC(=O)CCNC(C)=O)ccc1C,4.56% (inactive)
7,O=C1CCc2cc(S(=O)(=O)NC(Cc3ccccc3)C(=O)NCCC3=CCCCC3)ccc2N1 (stereo not drawn),8.41% (inactive)
8,CC(=O)Oc1ccc2cc(-c3nc4ccccc4n3C)c(=O)oc2c1,-5.92% (inactive)
9,CCOC(=O)c1cc2c(=O)n3ccccc3nc2n(C(C)C)c1=NC(=O)c1ccco1,-13.2% (inactive)
10,COCCCn1c(=N)c(C(=O)NC2CCCCC2)cc2c(=O)n3ccccc3nc21,22.6% (inactive)
11,COc1ccccc1OCc1ccc(C(=O)N(C)c2ccccc2)o1,23.6% (inactive)
12,COc1cc(C(=O)NCCCNc2nc3c(C)cc(C)cc3cc2C#N)cc(OC)c1OC,7.6% (inactive)
13,N#Cc1c2ccc(OCC(N)=O)cc2n2ccccc12,-5.42% (inactive)
14,CCOC(=O)c1cc(-c2ccccc2)sc1NC(=O)CSc1nnc(N)s1,-2.94% (inactive)
15,CCn1c2ccccc2c(=O)c2ccccc21,-13.3% (inactive)
16,CSc1ccc(Cl)c(C(=O)N2CCOc3ccccc32)c1,-3.33% (inactive)
17,CCN(CC)CCNC(=O)c1sc2nc(-c3ccccc3)cn2c1C,10.8% (inactive)
18,Cc1ccc2nc3c(cc(C(=O)NCc4ccccc4)c(=N)n3CCCn3ccnc3)c(=O)n2c1,-6.07% (inactive)
19,COc1cc(C(=O)OCC(C)=O)cc(NC(=O)c2ccco2)c1OC,5.21% (inactive)
